A549 viability: Nrf2 qHTS screen for inhibitors: counterscreen for cytotoxicity; Potency, µM (doses to about 46 µM), inactives show at the top dose activity change, negative = cytotoxicity, usual class: inhibitors; AID 504648, 2011; 390,000 tested, 0.16% active; A549 ARE-Fluc cells, CellTiter-Fluor viability, 18-24 h; also: potency is read from the fitted curve at half-maximal effect; % is scaled to controls: 0 for no effect and ±100 for the full control effect
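Cytotoxicity counterscreen: CellTiter-Fluor fluorescence was measured in A549 ARE_Fluc cells after 18-24 h of compound exposure in a concentration series. The subsequent BugLite luminescent read reports ARE-luciferase activity.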
Nrf2 block: Nrf2 qHTS screen for inhibitors; 360,000 tested, 2.1% active; A549 ARE-Fluc reporter, luciferase luminescence, 18-24 h; Potency, µM (titrated, usually from 46 µM), inactives show at the highest dose activity change, negative = inhibition, actives largely listed as inhibitors; AID 504444, 2011; also: potency is read from the fitted curve at half-maximal effect; % is scaled to controls: 0 for no effect and ±100 for the full control effect; nearly all actives have a fitted effect of over 60% in size
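A549 ARE_Fluc cells, 5000/well, 5% FBS OPTI-MEM; compounds in dose-response, 18-24 h at 37 °C/5% CO2; CellTiter-Fluor viability read (Ex 405/Em 525), then BugLite luciferase luminescence = Nrf2 activity.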
miR-21 reporter: qHTS Assay for Modulators of miRNAs and/orActivators of miR-21; HeLa miR-21 FLuc reporter, luciferase, 48 h; Potency, µM (top dose mostly 38.3 µM), for inactives: at the top dose activity change, positive = activation, actives largely listed as activators; 340,000 tested, under 10 active; AID 2288, 2010;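 also: % of control where 0% means no effect; miR-21 action dims this reporter so a rising signal means less miR-21 action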
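Using DMEM plus 10% FBS, HeLa miR-21-FLuc cells are incubated with test compounds (final up to about 40uM) for 48 hours; firefly luciferase signal is then imaged following reagent-mediated lysis.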
Nrf2 ARE act: qHTS of Nrf2 Activators. 410,000 tested, 0.31% active. AREc32 ARE-luciferase reporter (MCF7-derived line), luminescence, 24 h. Potency, µM (top dose mostly 46.1 µM), for the others: at the top dose activation, actives largely listed as activators; also: potency is read from the fitted curve at half-maximal effect; % of control where 0% means no effect; nearly all actives have a fitted effect of over 65% in size
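Quantitative high-throughput format: AREc32 reporter cells, 1000 per well, received compound by pin transfer and were incubated 24 hr at 37 deg C, 5% CO2, before Steady-Glo luminescence detection.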
p53 reactivation: qHTS assay for re-activators of p53 using a Luc reporter. 320,000 tested, 0.063% active. Potency, µM (doses to about 92.2 µM), inactives show top-dose activity change, positive = activation, hits mostly activators. H1299 p53-A138V BP100-luciferase reporter, luminescence, 24 h; also: potency is read from the fitted curve at half-maximal effect; % of control where 0% means no effect; nearly all actives have a fitted effect of over 45% in size
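p53-null H1299 cells stably carrying temperature-sensitive p53-A138V and a BP100-luciferase reporter were pinned with compounds (4-point, 1:5 series) and held 24 hrs at 37 deg C. Luminescence was read 10 min after detection reagent.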
ClpP mod: qHTS Assay for Activators of ClpP; 340,000 tested, 1.9% active; purified B. subtilis ClpP, FRET peptide cleavage, 20 min; Potency, µM (doses to about 57.5 µM), for inactives: at the top dose activity change, negative = active; AID 651965, 2013; ATP-dependent Clp protease proteolytic subunit (Bacillus subtilis (strain 168)), P80244; active = well fitted falling curve with a large enough effect; inconclusive = small, poorly fitted or top-dose-only effect; inactive = no such curve, though single readings can be large or run the other way; also: potency is read from the fitted curve at half-maximal effect; the source files actives as falling curves though it sought activators and does not explain the sign; nearly all actives have a fitted effect of over 65% in size
Target sequence (P80244 whole entry, looked up): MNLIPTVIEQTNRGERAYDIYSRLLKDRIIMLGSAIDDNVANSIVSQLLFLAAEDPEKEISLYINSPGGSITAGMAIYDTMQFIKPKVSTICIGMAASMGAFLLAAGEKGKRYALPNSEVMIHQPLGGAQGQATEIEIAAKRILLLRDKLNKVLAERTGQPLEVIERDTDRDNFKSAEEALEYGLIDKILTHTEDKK
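ClpP 10 microg/mL final, pH 8 Tris/KCl buffer with BSA, glycerol, Tween-20; compound pinned in; FRET-FV substrate; RT 20 min; Ex320/Em430; ΔFRET vs ADEP 5.8 microM, DMSO, no enzyme.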
* = called active by the depositor; ? = inconclusive; . = no result given; ! = not active in a repeat. This is a sample that favours compounds with a hit; in the whole collection about 3.7% have one here. Unless noted, calls follow the shape of the dose curve; as a rule, active = well fitted curve in the direction sought with a large enough effect; inconclusive = small, poorly fitted or top-dose-only effect, or another doubt; inactive = no such curve, though single readings can be large; an effect the other way counts as inactive or inconclusive.

SMILES	A549 viability	Nrf2 block	miR-21 reporter	Nrf2 ARE act	p53 reactivation	ClpP mod
O=[N+]([O-])c1ccc(N2CCN(C(=S)NCc3ccc(Cl)cc3)CC2)cc1	?	16.4µM*	6.5%	-0.3%	-1.9%	3.0%
O=C(C1CCN(c2ncnc3c2nc2n3CCCCC2)CC1)N1CCN(c2ccc(F)cc2)CC1	6.5%	18.4µM*!	0.0%	2.2%	-1.7%	-1.5%
Cc1ccc(CS(=O)(=O)c2ncc(Cl)c(C(=O)Nc3nnc(C(C)C)s3)n2)cc1	?	20.6µM*!	?	3.2%	-35.1%	-2.7%
Cc1cccc(N2CCN(c3ncnc4c3nc3n4CCCCC3)CC2C)c1 (stereo not given)	16.4µM*	18.4µM*	?	-4.0%	.	-2.5%
COc1ccc2cc(C#N)c(N3CCOCC3)nc2c1	1.5%	-9.0%	4.8%	0.1%	31.8%	-1.1%
CCc1cc2c(=O)c(-c3nc(C)cs3)coc2cc1O	1.0%	2.0%	-20.7%	?	?	.
CCOC(=O)[C@@H]1[C@H]2COc3cc(OC)ccc3[C@H]2N2C(=O)N(c3ccc(C(F)(F)F)cc3)C(=O)[C@]12C	-23.0%	20.6µM*	.	0.4%	5.7%	-0.8%
COc1ccc(CNC(=O)CN2C(=O)CC(c3ccc(C)c(C)c3)=Nc3ccccc32)cc1	-1.0%	?	-65.5%	4.5%	.	-0.5%
O=C(NCc1ccc(F)cc1)C(c1ccccc1)c1ccccc1	8.6%	0.0%	7.1%	-0.5%	.	-1.5%
COc1ccc(NC(=O)c2oc3ccccc3c2NC(=O)Cc2cccs2)cc1	-0.4%	6.2%	-22.7%	-0.2%	.	127.2%
CCOc1cc2[nH]c(=O)n(CCCCC(=O)N3CCCCCC3)c(=O)c2cc1OCC	-1.7%	-11.7%	-4.2%	-0.6%	-4.2%	12.6µM*
Cc1cc2c(s1)c1cnn(Cc3ccc(C(F)(F)F)cc3F)c(=O)c1n2C	3.3%	1.1%	.	.	.	.
CCOc1ccc(CCNC(=O)c2cccc(-n3c(C)nc4cccnc43)c2C)cc1	-0.8%	?	21.2%	0.0%	.	-2.6%
O=c1cc(-c2ccccc2)nc2c(Cl)cc(Cl)cn12	.	.	.	3.98µM*	.	-5.2%
Oc1c(C(Nc2ccccn2)c2ccccc2)ccc2cccnc12 (stereo not given)	.	.	.	.	.	2.6%
O=C(/C=C/c1ccc2c(c1)OCO2)NCCSCc1cccc(Cl)c1	-9.8%	-28.4%	10.3%	-0.3%	5.7%	31.6µM*
O=C(NC1CCCC1)C(c1ccc(F)cc1)N(Cc1ccccc1)C(=O)c1csnn1 (stereo not given)	-3.2%	-1.5%	0.6%	0.2%	-3.5%	.
Cc1ccc(Cl)cc1NC(=O)C(C)n1nnc2sc3c(c2c1=O)CCCC3 (stereo not given)	-4.0%	6.0%	4.5%	0.0%	.	0.5%
COc1ccc(CCN(C)C(=O)c2cc(S(=O)(=O)NCc3ccccc3)ccc2C)cc1OC	-8.6%	16.4µM*	.	0.6%	-2.6%	.
COc1cc(C(=O)Nc2nc(C)c(Cc3ccc4c(c3)OCO4)s2)cc(OC)c1OC	-0.3%	14.6µM*	24.8%	4.3%	1.6%	?
C=COCCCNc1ncnc2sc(-c3ccccc3)cc12	-15.7%	13µM*	25.7%	0.0%	-5.0%	3.2%
CCOC(=O)c1c(C)[nH]c(C)c1C(=O)CSc1nc2ccccc2c(=O)n1-c1ccc(F)cc1	?	23.1µM*	10.0%	5.5%	2.7%	.
Cc1ccc(S(=O)(=O)Nc2ccc(-n3c(C)nc4ccccc4c3=O)cc2)cc1	0.3%	18.4µM*	.	-0.7%	-4.8%	1.4%
COCc1c(C(=O)Nc2cccc(S(=O)(=O)N3CCCCC3)c2)oc2ccccc12	-13.5%	?	.	3.5%	5.3%	-1.9%
CC(C)(C)OC(=O)Cc1nnc(C(C(=O)OCc2ccccc2)c2ccccc2)o1 (stereo not given)	-0.2%	13.3%	.	.	.	.
SMILES	A549 viability	Nrf2 block	miR-21 reporter	Nrf2 ARE act	p53 reactivation	ClpP mod
COc1ccc(CNC(=O)c2cc3cccc4c3n2CC(C)S4)c(OC)c1 (stereo not given)	0.1%	-12.9%	1.1%	0.2%	.	14.1µM*
O=[N+]([O-])c1ccc(O)c(-c2ccnc3cc(-c4ccccc4)nn23)c1	16.4µM*	18.4µM*	25.5%	8.6%	.	-0.4%
O=C(NC1CCCCC1)N1CCN(c2ccc([N+](=O)[O-])cc2)CC1	-24.1%	23.1µM*	5.4%	-0.2%	-10.5%	0.2%
Cc1ccc(N=Nc2c(N)[nH]n3c(=O)cc(-c4ccccc4)nc23)cc1	?	?	-5.1%	0.0%	5.8%	28.2µM*
Cc1[nH]nc2c1C(c1ccc(O)cc1)C1=C(CC(C)(C)CC1=O)N2 (stereo not given)	1.0%	-15.1%	8.9%	0.0%	-2.0%	.
Cc1[nH]n2c(=O)cc(-c3ccc(Cl)cc3)nc2c1-c1ccccc1	-17.1%	7.31µM*	?	0.5%	.	4.3%
O=c1c2ccccc2nc(N/N=C/c2c(O)ccc3ccccc23)n1O	?	6.51µM*	?	4.6%	17.9%	-1.3%
Clc1ccccc1-c1nnc(-c2ccccc2CNc2ccc(Br)cc2)o1	0.5%	?	-16.7%	21.7%	.	-3.5%
COc1cccc(NC(=O)CSCn2nnc3c(=O)[nH]c(Cc4ccc(F)cc4)nc32)c1	-1.0%	0.1%	-0.1%	-0.6%	.	0.4%
O=C(CSc1nnc(-c2ccc(Cl)cc2)o1)Nc1ccc(F)cc1	2.8%	?	-59.8%	10.5%	.	-1.9%
O=C(NCC(c1cccnc1)N1CCc2ccccc21)c1cccc(F)c1 (stereo not given)	-2.9%	?	12.4%	2.5%	.	2.2%
Cc1ccc(C)c(N2CCN(Cc3nnnn3C3CCCCC3)CC2)c1	12.8%	.	1.3%	0.0%	-2.0%	-0.9%
O=C(CN1CCN(c2ccccn2)CC1)Nc1ccc(OCc2ccccc2)cc1	-12.7%	20.6µM*	6.4%	2.5%	-4.8%	-4.2%
c1nc(NCCc2cnc[nH]2)c2cc(-c3ccc4c(c3)OCO4)ccc2n1	-1.1%	7.8%	.	.	.	.
COc1ccc(CCNc2nc(C)nc3c2oc2ccccc23)cc1OC	?	18.4µM*	25.4%	4.1%	-3.9%	-1.1%
Cc1ccc(CNC(=O)c2cc3c(C)nc4ccccc4c3o2)cc1	-1.8%	18.4µM*	21.3%	0.0%	-10.5%	-20.5%
O=C(CCc1ccccc1)NC(NC(=S)Nc1ccc(Cl)cc1)C(Cl)(Cl)Cl (stereo not given)	?	14.6µM*	23.9%	5.1%	1.6%	1.6%
